Results on six compounds are retold here after PubChem BioAssay.

The target in one test is Albumin (Bos taurus) (UniProt P02769). The test is described as follows: bovine serum albumin binders on microarray, profiling panel, artefact control for SMM control protein annotation, biochemical, small-molecule microarray, Alexa647 label, 635/667 nm fluorescence (AID 1118).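 Further: score merges 667 nm emission intensity and signal-to-noise per printed compound spot.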 The note with it: BSA-A647 binding, fluorescence 635 nm, higher = more signal.
A short description of test [1]: small-molecule microarray binders of probe aXIP, primary screen, biochemical, NeuroSMM set, 635/667 nm fluorescence (AID 1119).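 Further: probe is the protein aXip251-270 applied at 1 µg/mL to compound-printed slides; binding of probe to printed compounds measured as 667 nm fluorescence plus signal to noise.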 The settings on record: higher = more signal, called active from +8 up or from −8 down.
The nature of test [2]: small-molecule binders of probe aNOTCH3, primary screen, biochemical, small-molecule microarray, 635/667 nm fluorescence (AID 1120).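 Further: probe is a biotin-tagged antibody raised against NOTCH3 rather than NOTCH3 protein; score merges spot fluorescence near 667 nm with spot signal to noise.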 The settings on record: higher = more signal.
The nature of test [3]: small-molecule binders of probe aNOTCH2, primary screen, biochemical, small-molecule microarray, 635/667 nm fluorescence (AID 1121).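 Further: score merges feature fluorescence read at 667 nm with its signal to noise.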 The settings on record: higher = more signal.
Test [4] has as its target Carbonic anhydrase 2 (Homo sapiens) (UniProt P00918). The test is described as follows: CAII small-molecule binders, profiling panel, biochemical, small-molecule microarray, Alexa647-labelled CAII (AID 1122). The settings on record: CAII-A647 binding fluorescence, higher = more signal.
Test [5] can be described thus: COS7 lysate on small-molecule microarray, probe aHis, 635 nm (AID 1123).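 Further: z-score combines 667nm fluorescence intensity with signal-to-noise per printed compound spot.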 The note with it: COS7 cell lysate, fluorescence, higher = more signal.
Test [6] is described as follows: compound binding in COS7 lysate, probe aLAP1, primary screen, cell lysate, small-molecule microarray (AID 1124).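 Further: lysate comes from COS7 cells expressing LAP1 and is applied at 0.3 µg/mL; score merges spot fluorescence near 667 nm with signal-to-noise over triplicate slides.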 The note with it: probe aLAP1, fluorescence, higher = more signal.
The next test concerns Sam68 (KHDRBS1). The test is described as follows: Sam68 small-molecule binders, primary screen, biochemical, small-molecule microarray, 635 nm fluorescence (AID 1125).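 Further: score merges 667 nm channel intensity with signal to noise over triplicate slides.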 The settings on record: small-molecule microarray binding, higher = more signal.
The test system of test [7] is Chordin-like protein 2 (CHRDL2). The test is described as follows: CHRDL2 small-molecule binders, primary screen, biochemical, small-molecule microarray, 635 nm fluorescence (AID 1126).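 Further: printed compound slides probed with Chrdl2 protein at 4 µg/mL for 1 h at 4 C; score merges 667 nm emission intensity with signal to noise over three replicate slides.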 The settings on record: small-molecule microarray binding, fluorescence 635 nm; higher = more signal.
The target in test [8] is Concanavalin-A (Canavalia ensiformis) (UniProt P02866). The test is described as follows: ConA small-molecule binders, primary screen, artefact control for SMM control protein annotation, biochemical, small-molecule microarray, Alexa647 label, 635 nm (AID 1127).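 Further: z combines 667 nm emission intensity with signal-to-noise across three replicate slides.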 The settings on record: ConA-A647 binding fluorescence, higher = more signal.
Test [9] can be described thus: anti-His antibody binders, primary screen, artefact control for SMM control protein annotation, biochemical, small-molecule microarray, 635 nm fluorescence (AID 1128).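 Further: score merges feature fluorescence with signal-to-noise for each printed compound spot.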 The settings on record: anti-His Alexa647 antibody binding, higher = more signal.
Test [10] deals with Human papillomavirus type 1a E7 protein (residues 1-88). The test is described as follows: HPV1a E7 small-molecule binders, primary screen, biochemical, small-molecule microarray, residues 1-88, 635 nm (AID 1129). The settings on record: small-molecule microarray binding, fluorescence 635 nm; higher = more signal.
Test [11] has as its target Focal adhesion kinase 1 (Homo sapiens) (UniProt Q05397). The test is described as follows: small-molecule microarray binders of FAK, primary screen, biochemical, 635/667 nm fluorescence, BSA, DTT (AID 1130).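 Further: composite of spot emission at 667 nm and signal to noise over triplicate slides.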 The settings on record: PTK2 binding, 635 nm fluorescence, higher = more signal.
The test system of test [12] is Fibrinogen (Alexa647-labelled). The test is described as follows: fibrinogen binders on compound microarrays, profiling panel, artefact control for SMM control-protein annotation, biochemical, small-molecule microarray, 635/667 nm fluorescence (AID 1131).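 Further: z-score merges 667 nm fluorescence with per-spot signal-to-noise over triplicate slides.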 The settings on record: fibrinogen-A647 binding fluorescence, higher = more signal.
For test [13], the target named is Follistatin (Homo sapiens) (UniProt P19883). The test is described as follows: follistatin binders on small-molecule microarrays, primary screen, biochemical, small-molecule microarray, 635/667 nm fluorescence (AID 1132). The settings on record: FST binding, 635 nm fluorescence, higher = more signal.
Test [14] has as its target Fibroblast growth factor 2 (Homo sapiens) (UniProt P09038). The test is described as follows: FGF2 binders on small-molecule microarrays, primary screen, biochemical, small-molecule microarray, 635/667 nm fluorescence (AID 1133). The settings on record: small-molecule microarray binding, FGF2, fluorescence 635/667; higher = more signal.
Test [15] in a line: mitochondrial membrane potential change in A549 cells, profiling panel, cell-based, JC-1 fluorescence, basal, 24 h, 100 nL (AID 1138).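 Further: A549 lung adenocarcinoma cells under basal conditions with no added stimulus; test concentration not given here.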 The settings on record: higher = more signal.
Another test concerns Lefty1. The test is described as follows: Lefty1 binders on small-molecule microarrays, primary screen, biochemical, small-molecule microarray, 635/667 nm fluorescence (AID 1139). The settings on record: small-molecule microarray binding, fluorescence 635/667; higher = more signal.
In test [16] the test system is wheat germ agglutinin (Triticum aestivum), Alexa647-labelled. The test is described as follows: wheat germ agglutinin binders on compound microarrays, profiling panel, artefact control for SMM control-protein annotation, biochemical, small-molecule microarray, 635/667 nm fluorescence (AID 1140).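 Further: score merges 667 nm feature emission with signal to noise over triplicate slides.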 The note with it: WGA-A647 binding, 635 nm fluorescence, higher = more signal.

The target of test [17] is Luciferin 4-monooxygenase (Photinus pyralis) (UniProt P08659). The test is described as follows: firefly luciferase enzyme inhibitors, primary screen, biochemical, luminescence, purified enzyme, 2006 set (AID 1141).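 Further: cell-free assay with purified firefly luciferase at 100 ng per well in PBS; test concentration not given here.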 The note with it: SteadyGlo luminescence, 30 min, higher = more signal, called active from +8 up or from −8 down.

The structures appear in SMILES notation. Calls of active or inactive are those of the source.

Sequence of Concanavalin-A (Canavalia ensiformis) (P02866 whole entry, looked up): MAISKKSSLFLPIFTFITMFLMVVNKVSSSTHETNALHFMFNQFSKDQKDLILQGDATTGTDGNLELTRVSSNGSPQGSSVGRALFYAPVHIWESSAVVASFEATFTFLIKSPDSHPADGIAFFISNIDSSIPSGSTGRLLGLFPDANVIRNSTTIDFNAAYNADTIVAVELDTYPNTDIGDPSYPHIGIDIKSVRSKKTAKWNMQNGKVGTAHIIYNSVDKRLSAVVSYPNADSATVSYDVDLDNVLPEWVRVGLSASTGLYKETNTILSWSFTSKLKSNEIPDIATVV
Sequence of Focal adhesion kinase 1 (Homo sapiens) (Q05397 whole entry, looked up): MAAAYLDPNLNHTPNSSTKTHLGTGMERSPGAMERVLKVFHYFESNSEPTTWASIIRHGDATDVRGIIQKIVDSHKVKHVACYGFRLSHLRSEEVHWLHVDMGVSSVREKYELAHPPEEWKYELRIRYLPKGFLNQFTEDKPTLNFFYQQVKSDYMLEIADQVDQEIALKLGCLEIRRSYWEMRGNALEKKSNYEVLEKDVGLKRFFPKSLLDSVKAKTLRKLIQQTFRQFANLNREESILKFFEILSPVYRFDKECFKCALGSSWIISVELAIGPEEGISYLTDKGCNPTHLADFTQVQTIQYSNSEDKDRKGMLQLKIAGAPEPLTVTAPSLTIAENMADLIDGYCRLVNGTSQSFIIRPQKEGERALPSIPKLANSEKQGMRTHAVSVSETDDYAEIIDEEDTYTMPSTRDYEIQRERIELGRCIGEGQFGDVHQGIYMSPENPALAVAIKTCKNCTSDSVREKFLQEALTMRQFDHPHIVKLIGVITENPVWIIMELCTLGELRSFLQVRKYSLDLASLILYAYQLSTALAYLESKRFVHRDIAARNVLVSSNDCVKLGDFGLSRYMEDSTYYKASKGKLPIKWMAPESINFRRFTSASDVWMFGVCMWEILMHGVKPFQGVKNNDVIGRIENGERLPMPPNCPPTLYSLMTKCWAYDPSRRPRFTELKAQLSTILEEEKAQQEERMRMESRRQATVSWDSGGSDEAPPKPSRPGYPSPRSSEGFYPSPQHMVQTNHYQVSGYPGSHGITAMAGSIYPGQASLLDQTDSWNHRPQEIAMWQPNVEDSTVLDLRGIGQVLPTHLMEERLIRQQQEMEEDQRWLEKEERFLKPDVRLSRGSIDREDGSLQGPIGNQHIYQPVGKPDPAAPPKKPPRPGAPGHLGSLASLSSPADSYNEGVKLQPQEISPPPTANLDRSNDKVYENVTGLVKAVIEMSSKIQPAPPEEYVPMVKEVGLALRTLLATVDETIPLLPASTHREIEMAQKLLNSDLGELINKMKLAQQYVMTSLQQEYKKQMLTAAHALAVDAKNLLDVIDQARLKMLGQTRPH
Sequence of Albumin (Bos taurus) (P02769 whole entry, looked up): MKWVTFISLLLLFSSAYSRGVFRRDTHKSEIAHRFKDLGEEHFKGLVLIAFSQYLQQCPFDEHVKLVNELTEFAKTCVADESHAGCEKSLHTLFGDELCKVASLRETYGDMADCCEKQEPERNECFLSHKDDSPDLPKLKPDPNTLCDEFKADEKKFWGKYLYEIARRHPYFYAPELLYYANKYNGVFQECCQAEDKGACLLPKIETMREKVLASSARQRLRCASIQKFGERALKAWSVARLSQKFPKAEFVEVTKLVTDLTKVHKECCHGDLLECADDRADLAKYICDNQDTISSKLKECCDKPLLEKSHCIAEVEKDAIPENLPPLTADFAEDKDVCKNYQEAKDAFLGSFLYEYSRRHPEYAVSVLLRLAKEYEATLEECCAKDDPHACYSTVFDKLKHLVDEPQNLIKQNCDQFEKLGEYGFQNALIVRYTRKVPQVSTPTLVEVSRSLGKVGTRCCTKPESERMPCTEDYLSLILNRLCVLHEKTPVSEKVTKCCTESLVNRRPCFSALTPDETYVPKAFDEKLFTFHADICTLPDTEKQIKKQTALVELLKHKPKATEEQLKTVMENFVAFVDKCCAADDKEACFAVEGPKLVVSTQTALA
Sequence of Fibroblast growth factor 2 (Homo sapiens) (P09038 whole entry, looked up): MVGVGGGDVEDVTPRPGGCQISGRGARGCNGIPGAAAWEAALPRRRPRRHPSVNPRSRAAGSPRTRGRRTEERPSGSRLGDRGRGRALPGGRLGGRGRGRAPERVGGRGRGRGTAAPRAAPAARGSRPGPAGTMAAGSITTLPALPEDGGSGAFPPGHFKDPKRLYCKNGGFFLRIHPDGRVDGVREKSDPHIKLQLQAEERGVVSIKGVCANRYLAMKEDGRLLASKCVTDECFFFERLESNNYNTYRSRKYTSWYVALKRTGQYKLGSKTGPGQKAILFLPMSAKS
Sequence of Follistatin (Homo sapiens) (P19883 whole entry, looked up): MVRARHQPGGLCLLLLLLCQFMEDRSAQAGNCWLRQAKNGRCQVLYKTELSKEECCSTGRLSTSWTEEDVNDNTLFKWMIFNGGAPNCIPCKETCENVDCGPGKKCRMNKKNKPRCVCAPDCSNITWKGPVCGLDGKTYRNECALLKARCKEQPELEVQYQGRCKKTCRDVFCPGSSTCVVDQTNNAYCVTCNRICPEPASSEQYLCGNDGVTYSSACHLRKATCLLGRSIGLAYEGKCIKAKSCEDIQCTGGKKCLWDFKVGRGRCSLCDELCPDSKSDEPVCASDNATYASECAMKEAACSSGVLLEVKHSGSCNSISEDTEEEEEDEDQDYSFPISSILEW
Sequence of Luciferin 4-monooxygenase (Photinus pyralis) (P08659 whole entry, looked up): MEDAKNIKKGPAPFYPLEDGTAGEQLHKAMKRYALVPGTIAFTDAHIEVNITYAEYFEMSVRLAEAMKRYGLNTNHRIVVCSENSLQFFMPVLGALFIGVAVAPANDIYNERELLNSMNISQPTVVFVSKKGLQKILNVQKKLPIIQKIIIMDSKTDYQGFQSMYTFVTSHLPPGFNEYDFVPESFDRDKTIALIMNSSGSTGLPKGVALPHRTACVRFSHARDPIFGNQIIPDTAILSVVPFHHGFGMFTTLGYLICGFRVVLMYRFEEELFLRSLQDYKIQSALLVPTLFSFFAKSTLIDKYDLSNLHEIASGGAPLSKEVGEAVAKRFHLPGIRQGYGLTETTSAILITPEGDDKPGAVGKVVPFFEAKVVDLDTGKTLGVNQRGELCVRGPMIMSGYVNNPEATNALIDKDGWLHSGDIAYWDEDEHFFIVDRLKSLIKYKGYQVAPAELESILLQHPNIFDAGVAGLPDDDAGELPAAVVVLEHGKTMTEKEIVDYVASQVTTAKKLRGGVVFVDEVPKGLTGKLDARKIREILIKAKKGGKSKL

In the case of `CC(C)C(=C=CC[C@H](O)c1ccc(CO)o1)CCO`, the composite z-score in the test with Albumin (Bos taurus) is 0.906; in test [2], -0.111; in test [3], -0.148; in test [4], 0.756; in test [5] it was 0.514; in test [6], 0.792. Besides, the composite z-score in the test with Sam68 (KHDRBS1) was 0.856; in [7], 0.0622; in test [8], 0.828; in test [9], 0.748; in test [10] it was 0.679; in test [11], 0.217. For the same compound, the composite z-score in test [12] was found to be 0.0411; in test [13] it was 1.01; in test [14], 0.489; in the test on Lefty1 it was 1.37; in test [16], 0.383. For the same compound, in [1], the composite Z-score is 0.304 (inactive). In addition, the z-score in test [15] is -0.589; in [17] it was -0.751 (inactive).
For `[N-]=[N+]=Nc1ccccc1C[C@]1(C(=O)N2CCCCC2)COC(c2ccc(OCCCO)cc2)=N1`, the composite z-score with Albumin (Bos taurus) is 0.715; in test [2], 0.176; in [3] it was -0.124; in test [4], 0.613; in test [5], 2.74; in test [6], 0.236. The composite z-score was 1.28 in the test with Sam68 (KHDRBS1); -0.217 in test [7]; 0.345 in [8]; 1.33 in [9]; 1.15 in test [10]; 0.65 in test [11]. Also, the composite z-score in test [12] is 1.01; in test [13] it was 0.601; in test [14], -0.0446; in the test on Lefty1, 0.308; in test [16] it was 0.523. For the same compound, the composite Z-score in test [1] is -0.218 (inactive). The z-score is 0.124 in test [15] and -6.97 (inactive) in test [17].
As to `CCN(CC)c1ccc(N2CC=CC34O[C@@H]5C=CCOC(=O)[C@@H]5[C@H]3C(=O)N(CCCCCCO)[C@@H]4C2=O)cc1` (stereo not given in full), the composite z-score with Albumin (Bos taurus) was 0.99; in test [2] it was -0.126; in test [3], -0.174; in [4] it was 0.909; in test [5], 0.922; in test [6], 0.751. Besides, the composite z-score in the test with Sam68 (KHDRBS1) is 0.0127; in test [7], -1.5; in test [8], -0.214; in test [9] it was 0.449; in test [10], -0.202; in [11] it was -0.148. In addition, the composite z-score in test [12] was -1.57; in test [13], -0.0283; in test [14], -0.666; in the test with Lefty1 it was 0.436; in [16], -0.0009. Moreover, in test [1], the composite Z-score is 0.451 (inactive). For the same compound, the z-score is 0.262 in test [15] and -3.88 (inactive) in test [17].
As to `CCCCN1CC=CC23O[C@@H]4/C=C\CCCOC(=O)C4[C@H]2C(=O)N(CCCCCO)[C@@H]3C1=O` (stereo not given in full), the composite z-score is -1.09 with Albumin (Bos taurus); -0.326 in test [2]; -0.192 in test [3]; 0.754 in test [4]; -0.494 in [5]; 0.85 in test [6]. Further, the composite z-score with Sam68 (KHDRBS1) was -1.12; in test [7], -0.722; in test [8] it was -1.22; in test [9], 0.688; in test [10], -1.02; in test [11], 1.31. Also, the composite z-score in test [12] is -0.918; in test [13] it was -0.803; in test [14], -0.573; in the test with Lefty1, -1.12; in [16] it was -0.595. The composite Z-score in [1] is 0.414 (inactive). The z-score in test [15] is 0.897; in [17], 0.686 (inactive).
As for `O=C1OCCC=C[C@H]2OC34C=CCN(CCN5CCOCC5)C(=O)[C@H]3N(CCCCCO)C(=O)[C@@H]4C12` (stereo not given in full), the composite z-score is 0.953 with Albumin (Bos taurus); -0.152 in [2]; -0.203 in test [3]; 0.848 in test [4]; 2.4 in [5]; 1.48 in test [6]. The composite z-score in the test with Sam68 (KHDRBS1) was 0.913; in test [7], 0.355; in test [8], 0.935; in test [9], -0.166; in test [10], 0.56; in [11], 0.398. Also, the composite z-score in [12] is 0.709; in test [13], -0.211; in [14], -0.363; in the test on Lefty1, -0.301; in test [16], 0.615. The composite Z-score in test [1] is -0.88 (inactive). The z-score in test [15] is 0.791; in test [17], -0.956 (inactive).
As for `NCCCCCNC(=O)[C@H]1C[C@H]2C(=O)N3CCC[C@H]3C(=O)N2[C@H]1c1ccc(O)cc1`, the composite z-score in the test with Albumin (Bos taurus) is 0.851; in [2] it was 0.489; in [3], -0.0024; in [4], 0.445; in test [5], 0.676; in [6] it was 0.0612. Besides, the composite z-score stood at 1.33 with Sam68 (KHDRBS1); 0.464 in test [7]; 1.17 in test [8]; 0.695 in test [9]; 1.15 in test [10]; 0.223 in test [11]. The composite z-score in test [12] amounted to 0.894; in test [13], 1.34; in [14] it was 1.35; in the test with Lefty1, 1.1; in test [16] it was 0.781. For the same compound, the composite Z-score in [1] was 1.56 (inactive). Besides, the results for the z-score in test [15] and in [17] were -0.373 and -0.462 (inactive), respectively.
